Assay results: PubChem BioAssay (EPA / NIEHS)
The source made the active and inactive calls. The calls were made as follows: active = hit-call score of the fitted dose curve at least 0.9, where 1 is the maximum; inactive = score below 0.9.

Each compound was assayed on Human Leukocyte Antigen - DR isotype (HLADR), HLA-DRA (gene 3122) (assay: BSK_BE3C_HLADR: BioMAP Diversity Plus: BE3C Assay for Human Leukocyte Antigen - DR isotype (HLADR) Biomarker Activity (AID 2283032)). Conditions: primary human bronchial epithelial cells; actives raise or lower the signal.
Method in brief: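 Cell-surface HLA-DR ELISA readout at 24 h after dosing in the BE3C primary human lung bronchial epithelial system; gain or loss of signal against DMSO, with parallel sulforhodamine B staining of total protein for overt cytotoxicity.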

Row | Compound | AC50 | outcome
1 | C/C=C\C/C=C/CCCCCCCCOC(C)=O | 25.7 µM (active) | –
2 | c1ccc(-c2ccccn2)nc1 | – | inactive
3 | CCO[Si](CCCN=C=O)(OCC)OCC | – | inactive

Each compound was assayed on Vascular cell adhesion molecule 1 (VCAM1), VCAM1 (gene 7412) (assay: BSK_4H_VCAM1: BioMAP Diversity Plus: 4H Assay for Vascular cell adhesion molecule 1 (VCAM1) Biomarker Activity (AID 2283033;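 as to outcome: cell-surface VCAM-1 protein measured by ELISA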)). Conditions: primary human endothelial cells (HUVEC); actives raise or lower the signal.
Method in brief: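 VCAM-1 ELISA read 24 h after chemical dosing of HUVEC in the BioMAP 4H system, with gain or loss of signal fitted relative to DMSO. Parallel SRB staining (560 nm) checked overt cytotoxicity.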

Row | Compound | AC50 | outcome
4 | C/C=C\C/C=C/CCCCCCCCOC(C)=O | 29.3 µM (active) | –
5 | c1ccc(-c2ccccn2)nc1 | – | inactive
6 | CCO[Si](CCCN=C=O)(OCC)OCC | – | inactive

These compounds were tested on Interferon-gamma inducible Protein 10 (IP10), CXCL10 (gene 3627) (assay: BSK_BE3C_IP10: BioMAP Diversity Plus: BE3C Assay for Interferon-gamma inducible Protein 10 (IP10) Biomarker Activity (AID 2283034)). Conditions: primary human bronchial epithelial cells; actives raise or lower the signal.
Method in brief: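 IP-10 quantified by ELISA in human primary bronchial epithelial cell cultures at 24 hours post-dosing. Gain or loss of signal fitted relative to DMSO; parallel SRB staining assessed overt cytotoxicity.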

Row | Compound | AC50 | outcome
7 | C/C=C\C/C=C/CCCCCCCCOC(C)=O | 20 µM (active) | –
8 | c1ccc(-c2ccccn2)nc1 | – | inactive
9 | CCO[Si](CCCN=C=O)(OCC)OCC | – | inactive
